# Results reported in PubChem BioAssay (NCI).
# About 83,000 compounds went through this panel and 20% of them were active in at least one assay; those are over-represented in the sample as a whole.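 Activity criterion: percent growth below 10, measured after cells in 96-well plates were exposed to a single compound concentration for 48 hours.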 Unmarked numbers belong to inactive results. Activity calls are given as the source filed them.
# Tested on: HL-60(TB) leukemia
# Assay: NCI-60 one-dose screen, 48 h (100 = growth as untreated, 0 = no growth, -100 = all killed)
# Conditions: 10 µM unless noted
row,SMILES,growth
1,COc1ccc(-c2nc3sccn3c2/C=C/C(=O)c2c[nH]c3ccccc23)cc1,117%
2,O=C(O)c1ccc(NC(=O)c2cccc(Nc3ccnc(C(F)(F)F)c3)c2)cc1,94.1%
3,CCCCC#Cc1c(I)n(C2OC(CO[Si](C)(C)C(C)(C)C)C3OC(C)(C)OC32)c(=O)[nH]c1=O (centres undefined),-29.4% (active)
4,Cc1ccc(C(=O)c2ccccc2)c(C)c1,115%
5,COc1ccc(CCN2C(=O)/C(=C/c3ccc(C4Oc5ccccc5C5CC(c6cccc(OC)c6)=NN54)cc3)SC2=S)cc1 (centres undefined),99.5%
6,CN1CCN(CCOc2ccc(-c3cnc4c(-c5cccc(F)c5)cnn4c3)cc2)CC1,10.7%
7,COc1cc2c(cc1O)CCN1C[C@@H](CC(C)C)[C@@H](O)C[C@@H]21,73.7%
8,COc1cc(CNS(=O)(=O)c2ccc(C)cc2)ccc1OCc1cn(-c2ccc(F)cc2)nn1,114%
9,CC/C=C\C[C@@H](O)C/C=C1/C(=O)C=C[C@H]1C/C=C\CCCC(=O)OC,-15.6% (active)
10,Oc1ccc2c(=S)cc(-c3ccc(Br)cc3)oc2c1O,-22% (active)
11,CCCCCCCCCCCCCCCCCC1=NC(C)(CO)CO1 (centres undefined),87.2%
12,COc1cccc(C(=O)NNC(=O)c2cccc3ccccc23)c1,97.8%
13,COc1ccc(Cn2cc(C(=O)N=Nc3c(O)[nH]c4c(Cl)cccc34)nn2)cc1,97.4%
14,O=c1c(/C=C/c2c(O)ccc3ccccc23)nnc2sc(-c3cccc([N+](=O)[O-])c3)nn12,11.2%
15,COc1ccc2c3c(c(OCCCN(C)C)nc2c1)-c1ccc(Cl)cc1C3=O,70.7%
16,CCC(=O)Oc1c(C)cc(O)c2ccccc12,68.8%
17,Nc1nc(N)c2cc(S(=O)(=O)c3cccc(C(F)(F)F)c3)ccc2n1,30.9%
18,COc1ccc(CN2C(=O)/C(=C\c3cc(OC)c(OC)c(OC)c3)c3cc(OC)ccc32)cc1,-27.2% (active)
19,COC1=CC(c2ccc[nH]2)=N/C1=C\c1[nH]c(C)c(C(=O)CCC(=O)Oc2ccc3c(c2)CCC2C3CC[C@]3(C)C(=O)CC[C@@H]23)c1C (some centres undefined),79.8%
20,Cc1cc(C)nc(SC2=C(Nc3cc(Cl)ccc3O)C(=O)N(Cc3ccccc3)C2=O)n1,85.3% [30 µM]

row,SMILES,growth
1,Cc1cc(C)c(C(=O)OC(C)CNC2CCCCC2)c(C)c1 (centres undefined),87.5%
2,CC(=O)n1c(/C(C#N)=C/c2ccc(N(C)C)cc2)cc2ccccc21,10.5%
3,COc1ccc2[nH]c(O)c(N=NC(=O)c3oc4ccccc4c3C)c2c1,53.9%
4,O=C1/C(=C/c2ccc(O)cc2)COc2ccc(O)c(O)c21,-19.3% (active)
5,COc1ccc2c(c1)C/C(=C\c1cc(-c3cc(OC)c(OC)c(OC)c3)n[nH]1)C2=O,79%
6,CC(C)OC(=O)OCOP(=O)(OCOC(=O)OC(C)C)C1CCCN(O)C1=O (centres undefined),6.5% (active)
7,Cc1c(Br)cccc1NC(=O)c1sc2nc3c(cc2c1N)CN(Cc1ccccc1)CC3,-30.5% (active)
8,Cc1cc(Nc2nc(N3CCNCC3)nc3ccccc23)n[nH]1,106%
9,COC1OCC(OS(=O)(=O)c2ccc(C)cc2)C(OC(=O)c2ccccc2)C1OC(=O)c1ccccc1 (centres undefined),25.4%
10,CCCCC#Cc1c(I)n(C)c(=O)[nH]c1=O,-10.8% (active)
11,CCOC(=O)c1ccc2c(c1)[n+](=O)c(C(C)=O)c(C(F)(F)F)n2[O-],-65.9% (active)
12,O=C(O)c1ccc2c(c1)C(=O)c1ccccc1C2=O,102%
13,CCCCCCCCn1ccc2cc(NC(=O)CN=[N+]=[N-])ccc21,102%
14,O=C(NC(Cc1ccc(O)cc1)C(=O)N=Nc1c(O)[nH]c2ccccc12)c1ccccc1 (centres undefined),101%
15,O=C(CCc1nnc(SCc2ccccc2)s1)c1nc2ccccc2[nH]1,92.3%
16,COc1ccc2oc(-c3ccc(Cl)cc3)c(N3CCN(C)CC3)c2c1,28.2%
17,O=C1c2ccccc2C(=O)c2c(N=Nc3sc(=O)[nH]c3S)cccc21,111%
18,N#CC(Cc1cccc2ccccc12)c1cc2ccccc2[nH]1 (centres undefined),96.4%
19,Cc1ccc2oc(=O)cc(C3C(C#N)=C(N)Oc4c3ccc3ccccc43)c2c1 (centres undefined),53.1%
